The nature of this experiment: HT29 colon tumor cell growth inhibition, primary screen, imaging, high content imaging, 72 h, CellTiter-Glo (AID 772).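 On condensed nuclei: condensed means nuclear area below control median minus 1.5 SD.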 The following applies: HCS imaging cell count, at 10 µM, stronger effect = higher value; for condensed nuclei: measured here: percent cells with condensed nuclei. A general note: ATP-based viability assays read luminescence as a measure of living cells.
Setting [1] is: measured here: ATP CellTiter-Glo viability.

About 20 (0.6%) of roughly 3,300 compounds were called active.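 How the source made its calls: active means growth inhibition above 90%, meaning viable cell count cut by more than 90% versus vehicle controls; inactive means growth inhibition below 90%.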 Only a selection was taken, and actives are over-represented in it overall.

With `CCCCOCCCn1c(N)c(C(=O)OC(C)COC)c2nc3ccccc3nc21` (stereo not given), the growth inhibition was 91.4% (active) and the condensed nuclei was determined as 11%. The growth inhibition under setting [1] was determined as 77.2%.

As for `CC(C)(C)OC(=O)c1c(N)n(Cc2ccco2)c2nc3ccccc3nc12`, the growth inhibition is 44.5% (inactive) and the condensed nuclei came out at 4.1%. Under setting [1], the growth inhibition was 20.9%.

Take `COCC(C)OC(=O)c1c(N)n(Cc2ccco2)c2nc3ccccc3nc12` (stereo not given): the growth inhibition is 44.2% (inactive) and the condensed nuclei came to 1.26%. Under setting [1], the growth inhibition is 19.7%.

`CCCCn1c(O)c(C=NCCN2CCCCC2)c(=O)[nH]c1=O`: the growth inhibition was 4.76% (inactive) and the condensed nuclei came out at 0.91%. Besides, the growth inhibition under setting [1] stood at -24.2%.

As to `COCCOC(=O)c1c(N)n(Cc2ccco2)c2nc3ccccc3nc12`, the growth inhibition was -33.9% (inactive) and the condensed nuclei turned out to be 3.83%. Moreover, the growth inhibition under setting [1] came to -49.5%.

With `Clc1ccc(CSC(Cn2ccnc2)c2ccc(Cl)cc2Cl)cc1` (stereo not given), the growth inhibition was 57.5% (inactive) and the condensed nuclei was found to be 13.6%. In addition, the growth inhibition under setting [1] was found to be 71.7%.

As to `CCN(CC)CCCNC(=O)c1c(O)c2ccccc2n(Cc2ccccc2)c1=O`, the growth inhibition was 84.5% (inactive) and the condensed nuclei was 16%. The growth inhibition under setting [1] was 95.7%.

As to `COc1ccc(C2SCC(=O)Nc3c2c(=O)[nH]n3C2CCCCC2)cc1` (stereo not given), the growth inhibition is 1.43% (inactive) and the condensed nuclei worked out at 12.4%. Besides, the growth inhibition under setting [1] is -9.94%.

For the compound `CCCCOCCCn1c(N)c(C(=O)OCCOC)c2nc3ccccc3nc21`, the growth inhibition is 95.3% (active) and the condensed nuclei was 17.2%. In addition, the growth inhibition under setting [1] was found to be 57.5%.

With `CC(C)OC(=O)c1c(N)n(Cc2ccco2)c2nc3ccccc3nc12`, the growth inhibition is 31.4% (inactive) and the condensed nuclei came out at 3.52%. Further, the growth inhibition under setting [1] was -17.3%.

These data come from PubChem BioAssay AID772 (SRMLSC, 2007).
